# Laboratory results as given in PubChem BioAssay (EPA / NIEHS).
# Results filed as inconclusive are left out. Calls of active or inactive are those of the source. How the source made its calls: active means hit-call score of the fitted dose curve at least 0.9, where 1 is the maximum; inconclusive means response in the unintended direction; inactive means score below 0.9.
# Assay: TOX21_TR_RXR_BLA_Antagonist_Followup_viability: Viability Assessment in the Tox21 Thyroid Hormone Receptor beta Retinoid X Receptor alpha (RXRa) Antagonism Beta-lactamase (BLA) Follow-Up Assay (AID 2283979)
# Source text: GeneBLAzer RXRa-UAS-bla HEK293T assay (RXRa-bla) (ThermoFisherScientific Catalog No. K1697) was run in qHTS 1536 well format as a secondary assay for specificity of response in the TOX21_TR_GH3_LUC_Agonist assay.TOX21_TR_RXR_BLA_Antagonist_Followup_viability is a component of the TOX21_TR_RXR_BLA_Antagonist_Followup assay. This component measures cell viability using the CellTiter-Glo Luciferase-coupled ATP quantitation.The assay component endpoint TOX21_TR_RXR_BLA_Antagonist_Followup_viability was analyzed with bidirectional fitting relation to DMSO as the negative control and baseline of activity. Using a type of viability reporter, loss-of-signal activity can be used to understand changes in viability. […]
# Cell Media Required: Growth (90% DMEM/F-12, 10% Fetal Bovine Calf Serum, 100U/ml Penicillin, 100 ug/ml Streptomycin), Assay (10ng/mL sodium selenite, 10 ug/mL humanapo-transferrin, 10 uM ethanolamine, 10 ug/mL insulin, 500 ug/mL bovine serum albumin (BSA))Assay Protocol: RXRa-bla cells were seeded at 2,500/well in 6 uL of the assay medium containing phenol red-free DMEM with 2% charcoal-stripped FBS in 1,536-well black-wall/clear-bottom plates (Greiner Bio-One North America) usinga Multidrop Combi dispenser. […] After 2-h incubation at room temperature, the fluorescence intensity was measured using an Envision plate reader (Perkin Elmer). Data were expressed as the ratio of 460:530 nm.
compound,measurement,value
CO/N=C(/C1=NOCCO1)c1ccccc1Oc1ncnc(Oc2ccccc2Cl)c1F,AC50,52 µM (active)
